Six1-Eya2 blk: blocks human Six1 binding to Eya2; Q15475+O00167; AlphaScreen GST-Six1/His-Eya2 binding, biochemical; hits give low values; activity change, % (no concentration beside the values); 0.56% of 360,000 active; in the data active means activity change below about -65%; inconclusive means mostly about -30% to -63%
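AlphaScreen with GST-Six1 and His-Eya2 (5X mix: 250 nM and 500 nM), glutathione donor and nickel acceptor beads; buffer 50 mM Tris pH 8.0, 300 mM NaCl, 1 mM TCEP; 1 h at 37 C in the dark.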
HP1b binding inh: HP1-beta chromodomain-methylated histone interaction inhibition. 0.56% of 390,000 active. AlphaScreen HP1-beta / biotin-H3K9me3 peptide binding. AID 540317. Potency, µM (doses to about 114 µM), most hits filed as inhibitors. P83916; further: nearly all actives have a fitted effect of over 70% in size
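Compound inhibition of the preformed complex between 50 nM HP1-beta and 50 nM biotinylated H3K9me3 peptide was read by AlphaScreen. Buffer was PBS pH 7.4 with 0.01% Tween-20. Incubations ran 30 min at room temperature, with 10 ug/mL donor/acceptor beads.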
BAZ2B block: BAZ2B (human) inhibition; Potency, µM (highest dose often 114 µM), hits mostly inhibitors; AlphaScreen BAZ2B-H3K14Ac peptide displacement; AID 504333; 4.4% of 360,000 active; Q9UIF8; further: nearly all actives have a fitted effect of over 60% in size
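In this displacement format the biotinylated H3(5-23) peptide acetylated at Lys14 serves as ligand at 50 nM, with BAZ2B at 50 nM in PBS pH 7.4 containing 0.01% Tween-20. Donor and acceptor beads are 10 ug/mL final.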
JMJD2A Tudor: inhibitors of human JMJD2A Tudor domain | O75164 | AlphaScreen JMJD2A-Tudor / H3K4me3 peptide binding | Potency, µM (doses to about 114 µM), usual class: inhibitors | 4.4% of 390,000 active | AID 504339; further: nearly all actives have a fitted effect of over 50% in size
CtBP-E1A blk: blocks the CtBP interaction with E1A. AlphaScreen GST-E1A/His-CtBP binding, 1536-well; hits give low values. activity change, % (no concentration beside the values). 0.49% of 340,000 active; in the data active means activity change below about -65%; inconclusive means mostly about -30% to -63%
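Homogeneous bead-based format: GST-tagged E1A captured on glutathione donor beads, His-tagged CtBP on nickel acceptor beads; compounds precede bead addition by 2 h at 37 °C.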
TDP1 inh: TDP1 (human) enzyme inhibition; Q9NUW8; recombinant TDP1, AlphaScreen DNA substrate cleavage; Potency, µM (titrated, usually from 130 µM), usual class: inhibitors; 0.28% of 350,000 active; AID 485290; further: nearly all actives have a fitted effect of over 40% in size
Target sequence (Q9NUW8 whole entry, looked up): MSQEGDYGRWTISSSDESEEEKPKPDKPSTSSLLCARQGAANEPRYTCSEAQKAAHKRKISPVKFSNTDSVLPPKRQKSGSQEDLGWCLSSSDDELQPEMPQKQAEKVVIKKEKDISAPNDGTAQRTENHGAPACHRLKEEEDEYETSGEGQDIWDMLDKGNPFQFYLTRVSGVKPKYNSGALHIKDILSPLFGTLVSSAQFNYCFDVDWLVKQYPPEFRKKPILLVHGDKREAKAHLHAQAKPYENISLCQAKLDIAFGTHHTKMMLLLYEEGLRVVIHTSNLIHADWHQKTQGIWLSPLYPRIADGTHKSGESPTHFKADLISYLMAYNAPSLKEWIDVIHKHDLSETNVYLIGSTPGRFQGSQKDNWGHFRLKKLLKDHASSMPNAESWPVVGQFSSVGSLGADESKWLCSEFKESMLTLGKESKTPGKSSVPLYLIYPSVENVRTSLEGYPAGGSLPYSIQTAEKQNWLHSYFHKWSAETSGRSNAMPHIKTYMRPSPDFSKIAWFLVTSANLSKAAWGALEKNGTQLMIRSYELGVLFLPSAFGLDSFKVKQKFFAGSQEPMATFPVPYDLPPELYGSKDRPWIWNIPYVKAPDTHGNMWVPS
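Signal: AlphaScreen proximity between streptavidin donor and anti-FITC acceptor beads on intact substrate. Reaction: Tdp1 1 nM, substrate 15 nM final, 5 min RT after 15 min compound preincubation.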
Numbers stand for hits; 0 = inactive; ? = inconclusive; - = no result given; [ ] = another dose, or the depositor's remark. A selection: hits, their analogues and other compounds. The true share with any hit is near 5.3%. Unless noted, the call rests on the fitted dose curve; in most records, active means well fitted inhibition curve with a large enough effect; inconclusive means small, poorly fitted or top-dose-only effect; inactive means no such curve, though single readings can be large or run the other way.

SMILES | Six1-Eya2 blk | HP1b binding inh | BAZ2B block | JMJD2A Tudor | CtBP-E1A blk | TDP1 inh
COc1ccc(OC(C)C(=O)NCc2nc(-c3ccc(Cl)cc3)no2)cc1 (stereo not drawn) | - | 0 | 0 | 0 | - | 0
COc1ccc(C2CC(=O)c3cnc4c(-c5ccc(F)cc5)c(C)nn4c3C2)cc1OC (stereo not drawn) | - | 0 | 0 | 0 | - | 0
O=C(COc1ccc(-c2ccccc2)cc1)N1CCN(C(=O)c2cccs2)CC1 | -74.1 | 0 | 0 | 0 | 0 | 0
Cc1cccc(C)c1NC(=O)C(c1ccccc1)N1CCC1=O (stereo not drawn) | 0 | 0 | 0 | 39.8µM | 0 | 0
O=C(c1nnsc1S(=O)(=O)c1ccc(Cl)cc1)N1CCOCC1 | 0 | 0 | 0 | 0 | 0 | 0
CCOC(=O)CN(C(=O)CSc1nnc(-c2ccncc2)n1CCCN(C)C)c1ccccc1 | 0 | ? | 50µM | ? | 0 | 0
O=C(CN1C(=O)NC2NC(=O)NC21)N/N=C/c1ccccc1F (stereo not drawn) | - | - | 0 | - | - | 0
CCOC(=O)c1ccc(S(=O)(=O)N2CCN(CC(O)COc3ccc(C#N)cc3)CC2)cc1 (stereo not drawn) | 0 | 0 | 56.2µM | 20µM | 0 | -
Cc1ccn2c(Nc3ccccc3)c(-c3ccccn3)nc2c1 | -74 | 0 | 20µM | 50µM | -78 | 0
C=CCc1cccc2cc(C(=O)Nc3ccc(CC(=O)O)cc3)c(=O)oc12 | 0 | 0 | 31.6µM | 0[11.4 µM] | - | 50.1µM
O=C(Nc1n[nH]c(=S)s1)c1ccco1 | 0 | ? | ? | 3.5µM | 0 | -
Cc1c(N=N/C(C(=O)Nc2ccccc2)=C(/O)c2ccccc2)c(=O)n(-c2ccccc2)n1C | 0 | 0 | 8.91µM | ? | 0 | 0
COc1n[nH]c(C(=O)NCc2ccccc2)c1[N+](=O)[O-] | 0 | 0 | 0 | 0 | - | 0
COc1ccc(/C=C2\SC(=S)N(CCCC(=O)Nc3ccc(C(=O)O)cc3)C2=O)cc1OC | 0 | 0 | 50µM | ? | 0 | 50µM
CCCNC(=O)C1CCC(Cn2c(=O)c3sccc3n(CC(=O)N3CCCC(C)C3)c2=O)CC1 (stereo not drawn) | - | 0 | 0 | 0 | - | 0
O=C(O)CCc1ccc(-c2ccc(Br)cc2)n1-c1ccc(O)cc1 | 0 | ? | 40µM | ? | 0 | -
COC(=O)c1ccc(Oc2cc(C)nc(SC)n2)cc1 | 0 | ? | 0 | 28.2µM | 0 | 0
CC(C)C[C@@H](CN)NC(=O)c1nc[nH]c1C(=O)N[C@@H](Cc1c[nH]c2ccccc12)C(=O)CNC[C@H](C)NC(=O)c1nc[nH]c1C(=O)N[C@@H](C)C(=O)O | 0 | 0 | - | 56µM | 0 | -
COc1ccc(C)cc1NC(=O)C1COc2ccccc2C1 (stereo not drawn) | - | 0 | 0 | 8.9µM | - | 0
O=C(Nc1nnc(C2=COCCO2)o1)c1ccc(S(=O)(=O)N2CCOCC2)cc1 | 0 | 0 | - | 79µM | ? | 0
O=C(Cc1cccc2ccccc12)N/N=C/c1ccc(Sc2cccc3cccnc23)o1 | - | - | 0 | - | - | 0
COc1ccccc1NC(=O)Cn1c(C)cc(C)c(C#N)c1=O | - | 0 | 0 | 0 | - | 0
CC1C/C(=C/c2cccn2C)C(=O)/C(=C/c2cccn2C)C1 (stereo not drawn) | ? | 40µM | 32µM | 25µM | ? | 0
CCOCCOC(=O)C1=C(C)Nc2ccc(C)cc2S1 | 0 | 0 | ? | 14µM | 0 | 0
Cc1cc(=O)[nH]c(N/N=C/c2cccs2)n1 | 0 | 0 | 0 | ? | ? | 0
SMILES | Six1-Eya2 blk | HP1b binding inh | BAZ2B block | JMJD2A Tudor | CtBP-E1A blk | TDP1 inh
Cn1c(=O)c2[nH]c(SCCN3CCOCC3)nc2n(C)c1=S | 0 | 0 | - | 15.8µM | 0 | -
Cc1cc(C)c(C)c(OCCNCc2ccccc2)c1 | 0 | 0 | 20µM | 3.55µM | 0 | 0
O=C1c2ccccc2C(=O)N1c1ccccc1O | - | - | - | 0 | - | 0
CCN(CC)S(=O)(=O)c1cccc(-c2n[nH]c(=S)n2/N=C/c2ccc(OC)cc2)c1 | 0 | 0 | 0 | ? | 0 | 0
CCC/C=C(\CCC)C(NC(=O)OCC(C)C)c1ccccc1 (stereo not drawn) | - | - | - | - | - | 0
O=C(Nc1ccccc1)c1ccc2nc(-c3ccco3)c(-c3ccco3)nc2c1 | ? | ? | 0 | 50µM | ? | 0
O=C(c1ccc(C(=O)N2CCN(c3ccccc3F)CC2)nc1)N1CCN(c2ccccc2F)CC1 | 0 | 0 | 0 | 79µM | 0 | 0
Cc1cccc(NC(=O)CN2C(=O)C(c3ccc(F)cc3)=NC23CCCCCC3)c1C | - | 0 | 0 | 0 | - | 0

High-throughput results as filed in PubChem BioAssay.
